From PubChem BioAssay (NCATS)
Inconclusive results are not listed. A call without a number means that no potency is given here. Active and inactive are the calls of the source. Calls follow the shape of the dose curve; as a rule, active = well fitted curve in the direction sought with a large enough effect; inconclusive = small, poorly fitted or top-dose-only effect, or another doubt; inactive = no such curve, though single readings can be large; an effect the other way counts as inactive or inconclusive.

Legend:
[1] = qHTS of pediatric cancer cell lines to identify multiple opportunities for drug repurposing: Primary screen for MG 63 (6-TG R) cells (AID 1347105); also: nearly all actives have a fitted effect of over 50% in size; also: potency is read from the fitted curve at half-maximal effect
Procedure, shortened: (§1)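 Quantitative HTS format: each compound titrated (MIPE 11 points from 0.78 nM, NPC 8 points from 0.59 nM) onto cells plated 5 hours earlier. After 48 h at 37 degrees C, CellTiter-Glo luminescence was recorded.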

[2] = qHTS of pediatric cancer cell lines to identify multiple opportunities for drug repurposing: Primary screen for control Hh wild type fibroblast cells (AID 1347106); also: nearly all actives have a fitted effect of over 55% in size; also: potency is read from the fitted curve at half-maximal effect
Procedure, shortened: (§2)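 Cells (500-1,000/well) in growth media were settled 5 h at 37 degrees C, then given compounds for 48 h. Viability was read as CellTiter-Glo luminescence. Primary runs used MIPE at 11 points (0.78 nM-46 µM) and NPC at 8 points (0.59 nM-46 µM); follow-ups used 11 points.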

[3] = qHTS of pediatric cancer cell lines to identify multiple opportunities for drug repurposing: Primary screen for Rh30 cells (AID 1347107); also: series mostly up to about 46 µM; nearly all actives have a fitted effect of over 75% in size
Procedure, shortened: as §2

[4] = qHTS of pediatric cancer cell lines to identify multiple opportunities for drug repurposing: Primary screen for Rh41 cells (AID 1347108);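 also: series mostly up to about 46 µM; luminescence drop marks cytotoxic hits; nearly all actives have a fitted effect of over 70% in size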
Procedure, shortened: as §1

| Structure (SMILES) | Potency [1] | Potency [2] | Potency [3] | Potency [4] |
| --- | --- | --- | --- | --- |
| CCOc1ccc(Cc2nccc3cc(OCC)c(OCC)cc23)cc1OCC | inactive | inactive | inactive | – |
| O=C1[C@H]2CCCC[C@H]2C(=O)N1CCCCN1CCN(c2nsc3ccccc23)CC1 | inactive | inactive | inactive | – |
| CCCCCCCCCCCCCCCC[N+](C)(C)CC | 26.6 µM (active) | – | – | – |
| c1ccc(OCc2ccc(CCCN3CCOCC3)cc2)cc1 | inactive | inactive | inactive | – |
| COc1ccc(CCN2CCC(Nc3nc4ccccc4n3Cc3ccc(F)cc3)CC2)cc1 | 16.8 µM (active) | – | – | – |
| c1ccc(-c2ccc(C(c3ccccc3)n3ccnc3)cc2)cc1 (stereo unspecified) | inactive | inactive | inactive | – |
| O=C(COc1ccc(Cl)cc1)N1CCN(Cc2ccc3c(c2)OCO3)CC1 | inactive | inactive | inactive | – |
| C=C(CC)C(=O)c1ccc(OCC(=O)O)c(Cl)c1Cl | 21.1 µM (active) | inactive | inactive | – |
| C/C=C/c1ccc(OC)cc1 | inactive | inactive | inactive | – |
| Oc1c(I)cc(Cl)c2cccnc12 | 21.1 µM (active) | inactive | inactive | – |
| O=c1[nH]c(=O)n([C@H]2C[C@H](O)[C@@H](CO)O2)cc1C(F)(F)F | inactive | inactive | – | – |
| c1ccc(CNCCNCc2ccccc2)cc1 | inactive | inactive | inactive | – |
| CC1(C)OC[C@@H](COC(=O)CCc2ccc(OC[C@@H](O)CNCCNC(=O)N3CCOCC3)cc2)O1 | inactive | inactive | inactive | – |
| Oc1ccc(Cl)c2cccnc12 | inactive | 16.8 µM (active) | inactive | – |
| CCN(CC)CCOC(=O)C(c1ccccc1)C1CCCCC1 (stereo unspecified) | inactive | inactive | inactive | – |
| CC(C)NC[C@@H](O)COc1cccc2ccccc12 | inactive | inactive | inactive | – |
| CC(C)(Oc1ccc(Cl)cc1)C(=O)O | inactive | inactive | inactive | – |
| COc1ccc(OC)c(C(O)CNC(=O)CN)c1 (stereo unspecified) | inactive | inactive | inactive | – |
| CC(O)C(=O)O (stereo unspecified) | inactive | inactive | inactive | – |
| CCCCCCc1ccc(O)cc1O | inactive | inactive | inactive | – |
| CC(C)(C)CC(C)(C)c1ccc(O)c(Cc2ccc(Cl)cc2Cl)c1 | 26.6 µM (active) | inactive | – | – |

| Structure (SMILES) | Potency [1] | Potency [2] | Potency [3] | Potency [4] |
| --- | --- | --- | --- | --- |
| C[C@H](O)C(=O)Nc1c(I)c(C(=O)NC(CO)CO)c(I)c(C(=O)NC(CO)CO)c1I | inactive | inactive | inactive | – |
| CCCN1CCCC[C@H]1C(=O)Nc1c(C)cccc1C | inactive | inactive | inactive | – |
| O=C(N/N=C/c1ccccc1O)c1ccncc1 | 6.68 µM (active) | – | – | – |
| NC[C@H]1O[C@H](O[C@H]2[C@H](O)[C@@H](O[C@H]3O[C@H](CO)[C@@H](O)[C@H](N)[C@H]3O)[C@H](N)C[C@@H]2N)[C@H](N)[C@@H](O)[C@@H]1O | inactive | inactive | inactive | – |
| CCCCCCCCCCCCCCCCCC(=O)OCC(O)CO (stereo unspecified) | inactive | inactive | inactive | – |
| CCOC(=O)c1cccc(N)c1 | inactive | inactive | inactive | – |
| COc1ccc(/C=C/C(=O)c2ccc(OC)cc2OC)cc1 | inactive | inactive | – | – |
| CC(C)(CO)[C@@H](O)C(=O)NCCCO | inactive | inactive | inactive | – |
| CN(C)CCCOc1nn(Cc2ccccc2)c2ccccc12 | inactive | inactive | inactive | – |
| CN1CCN(C(c2ccccc2)c2ccccc2)CC1 | inactive | inactive | inactive | – |
| CNCC[C@@H](Oc1ccccc1C)c1ccccc1 | inactive | inactive | inactive | – |
| COc1ccc(CN2CCN(C(c3ccc(F)cc3)c3ccc(F)cc3)CC2)c(OC)c1OC | inactive | inactive | inactive | – |
| CC(C)n1nc(-c2cc3cc(O)ccc3[nH]2)c2c(N)ncnc21 | 1.68 µM (active) | – | – | – |
| CN(C(=O)CN(CCO)CC(=O)N(C)C(C)(C)Cc1ccccc1)C(C)(C)Cc1ccccc1 | inactive | inactive | inactive | – |
| O=C(O)CCCCC(=O)O | inactive | inactive | inactive | inactive |
| CCCCCCCCCCCCCCNCCO | inactive | inactive | inactive | inactive |
| Cc1cccn2c(=O)c(-c3nnn[nH]3)cnc12 | inactive | inactive | inactive | inactive |
| Cc1c(C(N)=O)cc([N+](=O)[O-])cc1[N+](=O)[O-] | inactive | inactive | inactive | inactive |
| CCN1CCCC1=O | inactive | inactive | inactive | inactive |
| O=C(OCC(O)CO)c1ccccc1Nc1ccnc2cc(Cl)ccc12 (stereo unspecified) | inactive | inactive | inactive | – |
| CC(=O)CC(c1ccc([N+](=O)[O-])cc1)c1c(O)c2ccccc2oc1=O (stereo unspecified) | inactive | inactive | inactive | inactive |
